In PubChem BioAssay:
A number with no mark means an inactive call.

Test: A549 lung cancer cell viability effects, profiling panel, resazurin fluorescence, 24 h, PK04 Diversity Set (AID 1171); further: test concentration not given here
Conditions: higher = more signal, called active from +8 up or from −8 down

SMILES | z-score
CN(C)CCCCCCNC(=O)[C@@H]1C[C@@H]2C(=O)N[C@@H](CCCCN)C(=O)N2[C@@H]1c1ccc(O)cc1 | -0.3
CC(C)C(=C=CC[C@@H](O)c1cccc(OCCO)c1)C[C@@H](O)c1ccccn1 | 1.22
CCOC(=O)C1=CC[C@@H](c2ccccc2)N(S(=O)(=O)c2ccc(C)cc2)[C@H]1c1cccc(OC)c1 | 0.776
CC(C)=CCCC(C)=CC(O)C1C=CC2C(=O)N(c3ccccc3)C(=O)C2N1Nc1ccccc1F (stereo not given) | 0.598
C=CCC(OC(C)=O)[C@@H]1[C@@H](N(Cc2ccc(-c3cccc(C(F)(F)F)c3)o2)C(=O)Cc2ccc(OC)cc2)c2cc(OCCCO)ccc2N1C(=O)Cc1ccc2ccccc2c1 (stereo not given in full) | -0.674
NC(=O)NCC#Cc1ccc2c(c1)[C@]1(C(=O)N2)[C@H](C(=O)N2CCN(c3ncccn3)CC2)[C@H]2C(=O)O[C@H](c3ccccc3)[C@H](c3ccccc3)N2[C@@H]1c1ccc(OCCO)cc1 | 0.75
COCCOC(=O)N1C(=O)[C@@]2(c3cc(C#CC4=CCCCC4)ccc31)[C@H](c1ccc(O)cc1)N1[C@H](c3ccccc3)[C@H](c3ccccc3)OC(=O)[C@H]1[C@@H]2C(=O)NC[C@H](O)c1ccccc1 | -2.06
COCC(=C=CC[C@@H](O)c1cccc(OCCO)c1)CCO | 0.0444
Cc1ccc(S[C@]2(C(=O)NC(C)C)CC(=O)N(C(C)C)[C@@H]2c2ccc(CO)cc2I)cc1 | -0.0361
O=C1O[C@H](c2ccccc2)[C@H](c2ccccc2)N2[C@H]1[C@@H](C(=O)N1CCCCCCC1)[C@]1(C(=O)Nc3ccc(C#CC4(O)CCCCCC4)cc31)[C@H]2c1ccc(O)cc1 | 0.0109
